The values that follow come from PubChem BioAssay (EPA / NIEHS).

Results filed as inconclusive are left out. Activity calls are given as the source filed them. How the source made its calls: active means hit-call score of the fitted dose curve at least 0.9, where 1 is the maximum; inconclusive means response in the unintended direction; inactive means score below 0.9.

Experiment [1] can be described thus: ATG_XTT_Cytotoxicity: Cytotoxicity Assessment in the Attagene TRANS-FACTORIAL HepG2 Assay (AID 2283584). Summed up: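 HepG2 cells transiently transfected with GAL4-UAS multiple reporter units, dosed 24 h; cytotoxicity read by XTT as loss of signal versus DMSO baseline.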
For experiment [2], the target named is Cellular tumor antigen p53 (Homo sapiens) (UniProt P04637). Description: TOX21_p53_BLA_p2_ratio: Tox21 HCT-116 p53 Agonism Beta-lactamase Assay, Ratio, Phase 2 (AID 2283592). The procedure, abridged: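 HCT-116 cells with p53-responsive beta-lactamase reporter, 4000 cells/well, preincubated 5 h, then compound in DMSO (217-fold dilution) for 16 h at 37C. CCF4-AM substrate 2 h at room temperature; 460/530 nm emission ratio fitted upward versus DMSO.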
Cellular tumor antigen p53 (Homo sapiens), sequence (P04637 whole entry, looked up): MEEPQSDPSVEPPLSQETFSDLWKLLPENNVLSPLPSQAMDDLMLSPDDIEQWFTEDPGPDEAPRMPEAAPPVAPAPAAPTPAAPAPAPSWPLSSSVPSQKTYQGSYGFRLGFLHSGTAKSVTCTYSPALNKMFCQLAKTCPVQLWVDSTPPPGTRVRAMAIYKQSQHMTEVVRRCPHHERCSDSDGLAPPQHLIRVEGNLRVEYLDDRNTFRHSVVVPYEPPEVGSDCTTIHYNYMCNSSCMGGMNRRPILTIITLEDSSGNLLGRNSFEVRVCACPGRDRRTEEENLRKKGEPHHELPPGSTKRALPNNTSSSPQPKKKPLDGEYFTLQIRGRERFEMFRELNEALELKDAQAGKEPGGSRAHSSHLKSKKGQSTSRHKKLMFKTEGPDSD

Experiment [3] shares this target. Description: TOX21_p53_BLA_p3_ratio: Tox21 HCT-116 p53 Agonism Beta-lactamase Assay, Ratio, Phase 3 (AID 2283596). The procedure, abridged:
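HCT116 p53-bla cells (4000/well) given compound in DMSO (217-fold dilution) after 5 h, incubated 16 h at 37C. CCF4-AM substrate 2 h at room temperature; 460/530 nm emission ratio, gain fitted against DMSO.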

Experiment [4] can be described thus: TOX21_p53_BLA_p4_viability: Viability Assessment in the Tox21 HCT-116 p53 Agonism Beta-lactamase Assay, Phase 4 (AID 2283597).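 Further: hits lower the luminescence signal meaning cytotoxicity.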 The procedure, abridged: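 HCT-116 p53-bla cells, 4000/well, dosed after 5 h attachment and incubated 16 h at 37 °C, 5% CO2. Viability from CellTiter-Glo ATP luminescence after 30 min at room temperature, taken after the beta-lactamase read; loss of signal indicates cytotoxicity.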

Experiment [5] has as its target Cellular tumor antigen p53 (Homo sapiens) (UniProt P04637). The experiment in a line: TOX21_p53_BLA_p5_ratio: Tox21 HCT-116 p53 Agonism Beta-lactamase Assay, Ratio, Phase 5 (AID 2283599). Summed up: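 Beta-lactamase reporter ratio (blue 460 nm over green 530 nm, 405 nm excitation) after 2 h CCF4-AM loading, in HCT-116 cells exposed 16 h at 37 C to compounds pinned at 217-fold dilution. Increases relative to DMSO baseline scored.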

The target is the same in experiment [6]. Description: TOX21_p53_BLA_p4_ratio: Tox21 HCT-116 p53 Agonism Beta-lactamase Assay, Ratio, Phase 4 (AID 2283601). The procedure, abridged:
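Signal is the blue/green (460nm/530nm) ratio of cleaved versus uncleaved CCF4-AM substrate, read after 2 h substrate loading. Cells were HCT116 carrying the p53-responsive beta-lactamase reporter, dosed 16 h at 37C, 5% CO2; CellTiter-Glo measured in parallel.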

Experiment [7] can be described thus: TOX21_p53_BLA_p5_viability: Viability Assessment in the Tox21 HCT-116 p53 Agonism Beta-lactamase Assay, Phase 5 (AID 2283600). The procedure, abridged:
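HCT-116 p53 beta-lactamase reporter cells, 4000/well, were exposed to compound (pin transfer, 217-fold dilution) for 16 hours at 37C. Cellular ATP was read by CellTiter-Glo luminescence after 30 min at room temperature.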

The nature of experiment [8]: TOX21_p53_BLA_p3_viability: Viability Assessment in the Tox21 HCT-116 p53 Agonism Beta-lactamase Assay, Phase 3 (AID 2283593).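 Further: cells exposed to compound for 16 h before reading.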 The procedure, abridged:
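Cellular ATP was quantified by CellTiter-Glo luminescence, read after 30 min at room temperature. Beforehand, HCT116 cells (4000/well) received compound 5 h post-seeding, 217-fold diluted from DMSO, then incubated 16 h at 37C.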

The AC50 is the midpoint of the concentration-response curve, whichever way the signal moves.

As to `Cc1cc(=O)oc2cc(N(C)C)ccc12`, the result in experiment [1] and in experiment [4] was inactive. Moreover, the concentration at half-maximal activity (AC50) was 51.5 µM (active) in experiment [2], 50.6 µM (active) in experiment [3], 47.9 µM (active) in experiment [5] and 53.6 µM (active) in experiment [6].
`Cc1cc(S(=O)(=O)O)ccc1N=Nc1c(O)ccc2ccccc12`: the outcome in experiment [1], in experiment [2], in experiment [3], in experiment [4] and in experiment [7] was inactive.
For the compound `CC(C)(CO)[C@@H](O)C(=O)NCCC(=O)O`, the outcome in experiment [1], in experiment [2], in experiment [3], in experiment [5] and in experiment [6] was inactive.
Take `CCCC[O][Al]([O]CCCC)[O]CCCC`: the compound was called inactive in experiment [1], in experiment [2], in experiment [3], in experiment [4], in experiment [5] and in experiment [6].
`CCCC(=O)OCCc1ccccc1`: the call in experiment [1], in experiment [3], in experiment [5] and in experiment [6] was inactive.
In the case of `CCCC(=O)C(CC)Sc1ccoc1C` (configuration not stated), the result in experiment [1], in experiment [8], in experiment [4], in experiment [7] and in experiment [6] was inactive.
Regarding `OC[C@H]1O[C@@H](Oc2ccc(O)cc2)[C@H](O)[C@@H](O)[C@@H]1O`, the call in experiment [1], in experiment [2], in experiment [8], in experiment [3], in experiment [4] and in experiment [5] was inactive. Moreover, the outcome in experiment [7] and in experiment [6] was inactive.
In the case of `CCOc1ccc(N=Nc2ccc(C=Cc3ccc(N=Nc4ccc(OCC)cc4)cc3S(=O)(=O)O)c(S(=O)(=O)O)c2)cc1`, the result in experiment [1], in experiment [7] and in experiment [6] was inactive.
With `C=C[Si]1(C)O[Si](C)(C=C)O[Si](C)(C=C)O[Si](C)(C=C)O1` (configuration not stated), the compound was called inactive in experiment [1], in experiment [2], in experiment [8] and in experiment [6].
As to `ON=C1CCCCC1`, the compound was classed as inactive in experiment [1], in experiment [2], in experiment [3], in experiment [4], in experiment [5] and in experiment [7]. Also, in experiment [6], the outcome was inactive.
For `O=C(O)c1cc(C(=O)O)cc([N+](=O)[O-])c1`, the call in experiment [1] and in experiment [6] was inactive.
On to `CCCCCCC(CO)CCCC` (configuration not stated), for which the call in experiment [1], in experiment [2], in experiment [3] and in experiment [6] was inactive.
In the case of `CC(=O)C(C)O` (configuration not stated), the compound was classed as inactive in experiment [1], in experiment [2], in experiment [3], in experiment [4] and in experiment [6].
Regarding `N#Cc1cscn1`, the call in experiment [1], in experiment [2], in experiment [8], in experiment [4], in experiment [7] and in experiment [6] was inactive.
Turning to `O=C(O)c1cccnc1C(=O)O`, the call in experiment [1], in experiment [3], in experiment [5] and in experiment [7] was inactive.
On to `CCCCOC(=O)CCCCCCCC(=O)OCCCC`, for which the call in experiment [1], in experiment [2] and in experiment [5] was inactive.
As to `COS(=O)(=O)O`, the result in experiment [1], in experiment [7] and in experiment [6] was inactive.
As for `CC[N+](C)(CC)CC`, the call in experiment [1], in experiment [2], in experiment [5] and in experiment [6] was inactive.
With `CCc1ccc(O)c(OC)c1`, the call in experiment [1] and in experiment [5] was inactive.
Consider `CC(C=O)Cc1ccc(C(C)(C)C)cc1` (configuration not stated), for which the compound was classed as inactive in experiment [1], in experiment [2], in experiment [8], in experiment [3], in experiment [4] and in experiment [5]. In addition, the result in experiment [7] and in experiment [6] was inactive.
For `CCCCC(CC)(CO)CO`, the result in experiment [1], in experiment [2], in experiment [8], in experiment [5], in experiment [7] and in experiment [6] was inactive.
`CCCCCCCC(=O)OCCCCCC`: the call in experiment [1], in experiment [2], in experiment [8], in experiment [5], in experiment [7] and in experiment [6] was inactive.
For `CC(=O)O[C@H]1C[C@@H]2CC[C@@]1(C)C2(C)C`, the call in experiment [1], in experiment [2], in experiment [3] and in experiment [5] was inactive.
For the compound `C=CC(=O)OCCC#N`, the call in experiment [1], in experiment [5], in experiment [7] and in experiment [6] was inactive.
`O=C(O)COCC(=O)O`: the call in experiment [1], in experiment [2], in experiment [3], in experiment [7] and in experiment [6] was inactive.
Regarding `CCCCC1CCC(O)CC1` (configuration not stated), the compound was classed as inactive in experiment [1], in experiment [2] and in experiment [7].
Turning to `CS(C)=O`, the result in experiment [1], in experiment [2], in experiment [8], in experiment [3], in experiment [4] and in experiment [5] was inactive. Besides, the result in experiment [7] and in experiment [6] was inactive.
As to `CC(=O)OCCCc1ccccc1`, the result in experiment [1], in experiment [2], in experiment [8], in experiment [3], in experiment [5] and in experiment [6] was inactive.
Turning to `CC(=O)NCCO`, the compound was classed as inactive in experiment [1], in experiment [2], in experiment [3] and in experiment [4].
`Cc1ccc(OC(=O)c2ccccc2O)cc1`: the result in experiment [1], in experiment [2], in experiment [8], in experiment [3], in experiment [5] and in experiment [7] was inactive.
Consider `OCC(O)c1ccccc1` (configuration not stated), for which the call in experiment [1], in experiment [2], in experiment [8], in experiment [4], in experiment [5] and in experiment [6] was inactive.
Consider `COCCc1ccc(OCC(O)CNC(C)C)cc1` (configuration not stated), for which the compound was called inactive in experiment [1], in experiment [2], in experiment [3], in experiment [5] and in experiment [6].
